Experimental data as given in PubChem BioAssay (EPA / NIEHS).
Results filed as inconclusive are left out. Activity calls are given as the source filed them. Rule for the calls: active = hit-call score of the fitted dose curve at least 0.9, where 1 is the maximum; inconclusive = response in the unintended direction; inactive = score below 0.9.

Columns and labels:
[1] = molecular target: human Neurokinin, NK2 Receptor, TACR2 (gene 6865) (UniProt P21452); test: NVS_GPCR_hNK2: NovaScreen (NVS) G Protein-Coupled Receptor Assay for human Neurokinin, NK2 Receptor (AID 2283278);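 note: actives reduce bound radioligand signal relative to DMSO baseline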
Outline: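 Cell-free radioligand binding using receptor protein extracted from CHO cells; readings taken 4 hours after chemical dosing by filter-based scintillation counting. Primary screen ran single concentration (25 uM) in duplicate; actives followed up in concentration series, loss-of-signal versus DMSO baseline.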

[2] = molecular target: Muscarinic acetylcholine receptor M1 (Homo sapiens) (UniProt P11229); test: NVS_GPCR_hM1: NovaScreen (NVS) G Protein-Coupled Receptor Assay for human Muscarinic, M1 Receptor (AID 2283270)
Outline: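 Actives from a duplicate 25 uM single-point screen were retested in concentration series. Binding measured as displacement of a radioligand from CHO-derived receptor preparation, 1 h incubation, filtration and scintillation counting, analysed as signal loss against DMSO.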

[3] = molecular target: Muscarinic acetylcholine receptor M3 (Homo sapiens) (UniProt P20309); test: NVS_GPCR_hM3: NovaScreen (NVS) G Protein-Coupled Receptor Assay for human Muscarinic, M3 Receptor (AID 2283272)
Description: (§1) NVS_GPCR_hM3 is a biochemical, single-readout assay that uses extracted gene-proteins from CHO in a cell-free assay. Measurements were taken 1 hour after chemical dosing in a 96-well plate.NVS_GPCR_hM3 is one of one assay component(s) measured or calculated from the NVS_GPCR_hM3 assay. It is designed to make measurements of radioligand binding, a form of binding reporter, as detected with scintillation counting signals by Filter-based radiodetection technology.Data from the assay component NVS_GPCR_hM3 was analyzed into 1 assay endpoint. This assay endpoint, NVS_GPCR_hM3, was analyzed in the positive analysis fitting direction relative to DMSO as the negative control and baseline of activity. Using a type of binding reporter, loss-of-signal activity can be used to understand changes in the binding as they relate to the gene CHRM3. Furthermore, this assay endpoint can be referred to as a primary readout, because the performed assay has only produced 1 assay endpoint. To generalize the intended target to other relatable targets, this assay endpoint is annotated to the gpcr intended target family, where the subfamily is rhodopsin-like receptor.
(§2) Binding assays used specific radioligands (tritiated, iodinated) with non-radioactive competitive displacement ligands in agonist or antagonist protocols (as indicated) and various reference compounds and inhibitors to titrate specific binding to receptors and transporters. Most enzyme assays (CYPs, kinases, phosphatases, proteases, HDACs) used recombinant protein and specific substrates (fluorescence mostly, some colorimetric and radioactive) and inhibitors, followed by a biochemical separation of substrate and product. All assays for the biochemical HTS were initially run in duplicate at a single concentration (10 uM for CYP450 assays and 25 uM for all others). […] Each assay was run with positive and negative controls, and concurrent controls on every plate. The follow-up (secondary) screen tested active chemical-pairs in concentration series, as well as a few additional assays not tested in the primary screen, some selected negative inactives, and several cases re-run in the concentration series for confirmatory purposes.

[4] = molecular target: D(1A) dopamine receptor (Homo sapiens) (UniProt P21728); test: NVS_GPCR_hDRD1: NovaScreen (NVS) G Protein-Coupled Receptor Assay for human Dopamine Receptor D1 (DRD1) (AID 2283269)
Outline: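 Cell-free competition with radioligand, filter-trapped and scintillation-counted 1 h post-dose, using HEK293-derived human D1 preparation. Duplicate single-point testing at 25 uM first, then concentration series for actives; DMSO served as baseline, loss-of-signal scored.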

[5] = molecular target: Muscarinic acetylcholine receptor M2 (Homo sapiens) (UniProt P08172); test: NVS_GPCR_hM2: NovaScreen (NVS) G Protein-Coupled Receptor Assay for human Muscarinic, M2 Receptor (AID 2283273)
Outline: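 Radioligand competition binding, cell-free, receptor from CHO; 1 h incubation; scintillation detection. Primary testing at 25 uM in duplicate.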

[6] = molecular target: human Muscarinic, M4 Receptor, CHRM4 (gene 1132) (UniProt P08173); test: NVS_GPCR_hM4: NovaScreen (NVS) G Protein-Coupled Receptor Assay for human Muscarinic, M4 Receptor (AID 2283274)
Description: as §1, with “NVS_GPCR_hM4” for “NVS_GPCR_hM3”, “plate.NVS_GPCR_hM4” for “plate.NVS_GPCR_hM3”, “NVS_GPCR_hM4,” for “NVS_GPCR_hM3,”, “CHRM4.” for “CHRM3.”
as §2

[7] = molecular target: Neuropeptide Y receptor type 2 (Homo sapiens) (UniProt P49146); test: NVS_GPCR_hNPY2: NovaScreen (NVS) G Protein-Coupled Receptor Assay for human Neuropeptide Receptor Y2 (NPY2) (AID 2283277)
Outline: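 Chemicals were first tested in duplicate at 25 uM, then actives in singleton concentration series to 50 uM. Tracer binding to SK-N-MC-derived protein measured cell-free after 1 h via filter scintillation; signal loss relative to DMSO.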

[8] = molecular target: human Leukotriene B4 Receptor 1 (LTB4-BLT1), LTB4R (gene 1241) (UniProt Q15722); test: NVS_GPCR_hLTB4_BLT1: NovaScreen (NVS) G Protein-Coupled Receptor Assay for human Leukotriene B4 Receptor 1 (LTB4-BLT1) (AID 2283271)
Outline: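 Cell-free human neutrophil receptor preparation, 1 h exposure, radioligand binding read by filter scintillation counting. Single 25 uM duplicate screen, then concentration series topping at 50 uM; binding loss scored against DMSO baseline.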

[9] = molecular target: human Histamine 1 Receptor (H1), HRH1 (gene 3269) (UniProt P35367); test: NVS_GPCR_hH1: NovaScreen (NVS) G Protein-Coupled Receptor Assay for human Histamine 1 Receptor (H1) (AID 2283268)
Outline: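 Filter-based scintillation detection of radioligand binding to human H1, 1 h incubation; chemicals screened in duplicate at 25 uM, then concentration-response; signal loss relative to DMSO taken as activity.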

[10] = molecular target: human Neuropeptide Receptor Y1 (NPY1), NPY1R (gene 4886) (UniProt P25929); test: NVS_GPCR_hNPY1: NovaScreen (NVS) G Protein-Coupled Receptor Assay for human Neuropeptide Receptor Y1 (NPY1) (AID 2283276)
Outline: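 Displacement of specific radioligand from NPY1 receptor of SK-N-MC origin, read by filtration and scintillation after 1 h. Compounds first tested at 25 uM in duplicate, then actives in concentration series; signal loss relative to DMSO.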

Sequence of human Neurokinin, NK2 Receptor, TACR2 (gene 6865) (P21452 whole entry, looked up): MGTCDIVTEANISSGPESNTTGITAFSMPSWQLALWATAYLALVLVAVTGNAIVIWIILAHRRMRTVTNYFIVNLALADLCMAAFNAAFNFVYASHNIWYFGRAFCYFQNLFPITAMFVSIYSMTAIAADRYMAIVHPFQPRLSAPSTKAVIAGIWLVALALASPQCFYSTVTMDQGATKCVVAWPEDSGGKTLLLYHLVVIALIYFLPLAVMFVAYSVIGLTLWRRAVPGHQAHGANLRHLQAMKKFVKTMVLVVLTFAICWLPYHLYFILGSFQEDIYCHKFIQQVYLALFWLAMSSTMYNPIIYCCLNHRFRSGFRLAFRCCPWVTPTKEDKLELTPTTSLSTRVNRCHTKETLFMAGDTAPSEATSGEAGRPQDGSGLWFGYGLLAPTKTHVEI
Sequence of human Muscarinic, M4 Receptor, CHRM4 (gene 1132) (P08173 whole entry, looked up): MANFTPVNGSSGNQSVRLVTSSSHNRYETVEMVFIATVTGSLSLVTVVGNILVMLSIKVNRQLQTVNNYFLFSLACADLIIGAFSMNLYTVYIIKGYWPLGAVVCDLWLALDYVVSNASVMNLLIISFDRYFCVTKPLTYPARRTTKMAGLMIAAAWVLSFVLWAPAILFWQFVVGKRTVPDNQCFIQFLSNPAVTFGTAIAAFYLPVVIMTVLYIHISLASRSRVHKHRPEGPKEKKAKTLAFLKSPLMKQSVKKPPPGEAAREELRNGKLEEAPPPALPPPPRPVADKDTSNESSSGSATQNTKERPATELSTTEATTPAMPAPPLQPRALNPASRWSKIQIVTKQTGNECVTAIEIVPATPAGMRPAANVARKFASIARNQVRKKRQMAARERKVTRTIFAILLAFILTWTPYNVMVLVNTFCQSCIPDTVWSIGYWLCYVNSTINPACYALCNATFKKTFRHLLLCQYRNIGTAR
Sequence of Muscarinic acetylcholine receptor M3 (Homo sapiens) (P20309 whole entry, looked up): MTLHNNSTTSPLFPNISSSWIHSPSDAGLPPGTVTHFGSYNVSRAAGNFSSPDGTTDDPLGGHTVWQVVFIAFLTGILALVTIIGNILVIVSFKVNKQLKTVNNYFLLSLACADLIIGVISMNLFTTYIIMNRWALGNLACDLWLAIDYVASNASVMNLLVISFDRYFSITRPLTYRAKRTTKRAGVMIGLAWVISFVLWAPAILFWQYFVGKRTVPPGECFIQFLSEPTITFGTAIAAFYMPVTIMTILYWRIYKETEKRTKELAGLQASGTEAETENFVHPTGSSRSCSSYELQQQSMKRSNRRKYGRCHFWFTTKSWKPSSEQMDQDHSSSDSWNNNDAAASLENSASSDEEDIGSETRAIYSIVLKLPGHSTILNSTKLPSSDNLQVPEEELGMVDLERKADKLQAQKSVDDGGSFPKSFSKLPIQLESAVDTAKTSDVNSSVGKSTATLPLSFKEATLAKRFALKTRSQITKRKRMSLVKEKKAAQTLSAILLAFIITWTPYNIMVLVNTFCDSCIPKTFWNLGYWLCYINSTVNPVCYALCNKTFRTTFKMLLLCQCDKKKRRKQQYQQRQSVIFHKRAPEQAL
Sequence of Muscarinic acetylcholine receptor M2 (Homo sapiens) (P08172 whole entry, looked up): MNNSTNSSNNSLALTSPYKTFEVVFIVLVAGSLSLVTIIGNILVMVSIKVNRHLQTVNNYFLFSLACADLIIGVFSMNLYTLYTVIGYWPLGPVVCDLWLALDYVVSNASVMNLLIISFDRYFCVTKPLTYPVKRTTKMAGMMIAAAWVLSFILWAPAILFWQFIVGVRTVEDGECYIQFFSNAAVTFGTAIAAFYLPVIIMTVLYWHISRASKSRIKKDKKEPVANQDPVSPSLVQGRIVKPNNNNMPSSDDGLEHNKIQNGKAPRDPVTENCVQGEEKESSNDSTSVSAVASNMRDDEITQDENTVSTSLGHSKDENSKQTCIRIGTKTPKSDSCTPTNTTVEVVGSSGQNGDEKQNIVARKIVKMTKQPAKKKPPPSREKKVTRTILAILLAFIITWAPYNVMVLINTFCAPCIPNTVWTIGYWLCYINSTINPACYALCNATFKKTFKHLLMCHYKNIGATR
Sequence of Muscarinic acetylcholine receptor M1 (Homo sapiens) (P11229 whole entry, looked up): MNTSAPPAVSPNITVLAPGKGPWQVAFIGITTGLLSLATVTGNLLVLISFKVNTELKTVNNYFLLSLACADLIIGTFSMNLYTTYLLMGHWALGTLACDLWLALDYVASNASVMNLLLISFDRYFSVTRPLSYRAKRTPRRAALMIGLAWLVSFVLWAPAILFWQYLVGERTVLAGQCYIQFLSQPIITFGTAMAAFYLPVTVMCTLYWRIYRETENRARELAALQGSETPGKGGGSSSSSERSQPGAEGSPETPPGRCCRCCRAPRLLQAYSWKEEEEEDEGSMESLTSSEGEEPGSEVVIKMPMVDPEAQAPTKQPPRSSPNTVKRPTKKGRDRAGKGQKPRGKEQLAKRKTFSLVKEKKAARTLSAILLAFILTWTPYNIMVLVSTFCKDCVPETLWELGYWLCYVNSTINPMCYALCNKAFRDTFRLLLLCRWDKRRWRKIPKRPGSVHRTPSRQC
Sequence of D(1A) dopamine receptor (Homo sapiens) (P21728 whole entry, looked up): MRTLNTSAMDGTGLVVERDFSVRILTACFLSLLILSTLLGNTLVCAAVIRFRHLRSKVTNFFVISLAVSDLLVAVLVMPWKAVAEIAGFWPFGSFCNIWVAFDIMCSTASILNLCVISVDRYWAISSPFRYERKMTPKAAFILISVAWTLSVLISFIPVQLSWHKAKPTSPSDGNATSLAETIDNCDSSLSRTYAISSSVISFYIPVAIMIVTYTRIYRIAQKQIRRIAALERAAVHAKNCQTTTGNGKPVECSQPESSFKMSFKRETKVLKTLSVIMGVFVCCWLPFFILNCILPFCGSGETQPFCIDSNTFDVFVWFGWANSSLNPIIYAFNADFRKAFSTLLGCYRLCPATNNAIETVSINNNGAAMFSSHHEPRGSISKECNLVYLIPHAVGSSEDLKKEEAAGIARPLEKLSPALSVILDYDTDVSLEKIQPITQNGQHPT
Sequence of human Neuropeptide Receptor Y1 (NPY1), NPY1R (gene 4886) (P25929 whole entry, looked up): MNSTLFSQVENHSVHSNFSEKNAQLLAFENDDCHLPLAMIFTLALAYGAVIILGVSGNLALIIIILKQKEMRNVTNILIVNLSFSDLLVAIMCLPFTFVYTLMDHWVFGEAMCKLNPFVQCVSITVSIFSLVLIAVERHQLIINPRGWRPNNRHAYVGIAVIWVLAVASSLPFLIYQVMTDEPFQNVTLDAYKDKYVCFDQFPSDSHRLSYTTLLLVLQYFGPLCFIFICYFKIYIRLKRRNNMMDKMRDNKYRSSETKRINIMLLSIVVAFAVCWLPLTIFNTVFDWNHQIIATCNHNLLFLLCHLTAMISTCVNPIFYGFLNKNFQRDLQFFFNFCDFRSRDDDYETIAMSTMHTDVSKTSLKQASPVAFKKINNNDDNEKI
Sequence of Neuropeptide Y receptor type 2 (Homo sapiens) (P49146 whole entry, looked up): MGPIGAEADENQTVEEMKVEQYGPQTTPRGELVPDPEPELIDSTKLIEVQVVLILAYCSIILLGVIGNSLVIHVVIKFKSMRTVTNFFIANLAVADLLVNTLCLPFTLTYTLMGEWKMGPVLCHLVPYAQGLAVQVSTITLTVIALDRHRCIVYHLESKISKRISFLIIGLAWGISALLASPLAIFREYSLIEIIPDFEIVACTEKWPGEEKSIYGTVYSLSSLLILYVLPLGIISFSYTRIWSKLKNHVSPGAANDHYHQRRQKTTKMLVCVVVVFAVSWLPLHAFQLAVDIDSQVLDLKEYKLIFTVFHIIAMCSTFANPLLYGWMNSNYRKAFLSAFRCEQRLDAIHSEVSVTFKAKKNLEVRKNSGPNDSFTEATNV
Sequence of human Leukotriene B4 Receptor 1 (LTB4-BLT1), LTB4R (gene 1241) (Q15722 whole entry, looked up): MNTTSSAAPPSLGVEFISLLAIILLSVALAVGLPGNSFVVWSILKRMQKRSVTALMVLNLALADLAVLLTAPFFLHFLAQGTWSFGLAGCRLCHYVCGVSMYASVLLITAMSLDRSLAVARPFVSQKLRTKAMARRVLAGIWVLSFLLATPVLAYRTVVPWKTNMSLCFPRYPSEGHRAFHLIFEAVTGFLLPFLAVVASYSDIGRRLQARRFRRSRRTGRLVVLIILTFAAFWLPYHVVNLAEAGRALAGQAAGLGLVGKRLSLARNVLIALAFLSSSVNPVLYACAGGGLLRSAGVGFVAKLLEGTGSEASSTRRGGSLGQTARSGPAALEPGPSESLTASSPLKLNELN
Sequence of human Histamine 1 Receptor (H1), HRH1 (gene 3269) (P35367 whole entry, looked up): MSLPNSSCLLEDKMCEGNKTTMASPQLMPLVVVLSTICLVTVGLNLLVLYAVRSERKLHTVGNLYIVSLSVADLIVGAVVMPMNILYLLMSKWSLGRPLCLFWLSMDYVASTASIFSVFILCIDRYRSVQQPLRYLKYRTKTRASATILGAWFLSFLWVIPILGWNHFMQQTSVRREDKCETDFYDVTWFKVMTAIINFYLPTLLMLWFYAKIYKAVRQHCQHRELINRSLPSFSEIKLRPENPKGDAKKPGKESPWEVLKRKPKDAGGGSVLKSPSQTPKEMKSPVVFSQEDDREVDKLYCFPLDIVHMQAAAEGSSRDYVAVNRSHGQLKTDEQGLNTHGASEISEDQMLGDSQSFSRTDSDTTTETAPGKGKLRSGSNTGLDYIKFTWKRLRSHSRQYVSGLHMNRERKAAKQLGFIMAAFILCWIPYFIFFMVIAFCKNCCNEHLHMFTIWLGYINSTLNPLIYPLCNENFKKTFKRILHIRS

CCc1cccc(CC)c1N(COC)C(=O)CCl
outcome [1]: inactive

C#CCC1=C(C)C(OC(=O)C2C(C=C(C)C)C2(C)C)CC1=O (stereo unspecified)
AC50 [2]: 11 µM (active)
AC50 [3]: 7.59 µM (active)
outcome [1]: inactive

CCCOCC(=Nc1ccc(Cl)cc1C(F)(F)F)n1ccnc1
AC50 [4]: 9.19 µM (active)
outcome [5]: inactive
outcome [1]: inactive

Cc1cc(C2CC2)nc(Nc2ccccc2)n1
AC50 [2]: 10.1 µM (active)
AC50 [3]: 5.41 µM (active)
AC50 [5]: 6.13 µM (active)
AC50 [6]: 6.51 µM (active)

C[N+]1(C)CCCCC1
outcome [5]: inactive
outcome [7]: inactive

CCOP(=S)(OCC)Oc1ccc([N+](=O)[O-])cc1
AC50 [3]: 5.42 µM (active)
AC50 [6]: 7.24 µM (active)

COc1cccc(C(=O)NN(C(=O)c2cc(C)cc(C)c2)C(C)(C)C)c1C
AC50 [3]: 0.429 µM (active)
outcome [5]: inactive

CC1(C(=O)Nc2ccc(O)c(Cl)c2Cl)CCCCC1
AC50 [1]: 3.04 µM (active)

CC(C)N(C(=O)SCC(Cl)=C(Cl)Cl)C(C)C
outcome [6]: inactive

CC(C1CC1)C(O)(Cn1cncn1)c1ccc(Cl)cc1 (stereo unspecified)
AC50 [6]: 12.1 µM (active)

COc1ccc(C(=CC(=O)N2CCOCC2)c2ccc(Cl)cc2)cc1OC
outcome [8]: inactive

CN1COCN(Cc2cnc(Cl)s2)C1=N[N+](=O)[O-]
outcome [3]: inactive
outcome [7]: inactive

CN(C)C(=O)Nc1cccc(C(F)(F)F)c1
outcome [9]: inactive

S=C1NCCN1
outcome [5]: inactive
outcome [10]: inactive

N#CSCSC#N
AC50 [10]: 12.6 µM (active)

COc1cc(OC)nc(Sc2cccc(Cl)c2C(=O)O)n1
outcome [8]: inactive

COP(=O)(OC)OC(Br)C(Cl)(Cl)Br (stereo unspecified)
AC50 [4]: 11.8 µM (active)
AC50 [10]: 15.5 µM (active)

CC1=NNC(=O)N(/N=C/c2cccnc2)C1
outcome [6]: inactive

CC(C)=CC1C(C(=O)OCN2C(=O)C3=C(CCCC3)C2=O)C1(C)C (stereo unspecified)
AC50 [4]: 6.68 µM (active)

CCOP(=O)(SC(C)CC)N1CCSC1=O (stereo unspecified)
outcome [9]: inactive

CC[C@H](C)[C@H]1O[C@]2(C=C[C@@H]1C)C[C@@H]1C[C@@H](C/C=C(\C)[C@@H](O[C@H]3C[C@H](OC)[C@@H](O[C@H]4C[C@H](OC)[C@@H](NC)[C@H](C)O4)[C@H](C)O3)[C@@H](C)/C=C/C=C3\CO[C@@H]4[C@H](O)C(C)=C[C@@H](C(=O)O1)[C@]34O)O2
AC50 [4]: 8.1 µM (active)
AC50 [2]: 12.6 µM (active)
AC50 [3]: 10.1 µM (active)
AC50 [6]: 12.9 µM (active)
AC50 [10]: 18.3 µM (active)
AC50 [1]: 8.41 µM (active)

CC(C)[C@H](C(=O)O[C@H](C#N)c1cccc(Oc2ccccc2)c1)c1ccc(Cl)cc1
AC50 [1]: 4.82 µM (active)

Nc1nc(N)nc(NC2CC2)n1
outcome [7]: inactive

C[Si](Cn1cncn1)(c1ccc(F)cc1)c1ccc(F)cc1
AC50 [3]: 11.6 µM (active)
outcome [5]: inactive
AC50 [6]: 14.4 µM (active)

CCOP(=O)(NC(C)C)Oc1ccc(SC)c(C)c1 (stereo unspecified)
outcome [2]: inactive

FC(F)C(F)(F)OCC(Cn1cncn1)c1ccc(Cl)cc1Cl (stereo unspecified)
outcome [6]: inactive
